PubChem BioAssay
Active and inactive are the calls of the source.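 How the source made its calls, unless noted: active means fluorescence slope higher than the sample average by over 3 SD (cut at about -0.22 in these data, passing the limit was not always enough); inactive means the rest.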

Legend:
[1] = inhibitors of TNFa-induced NFkB p65 translocation, primary screen, imaging, HUVEC, MLSMR starter and 10KST1 sets (AID 438;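 active means inhibition above 20% together with a positive visual image hit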;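 further: compound added about 3h40 before a 20 min TNFalpha stimulation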;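 on inhibition: signal is the nuclear over cytoplasmic p65 intensity ratio per well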); conditions: HUVEC TNFa-induced p65 nuclear translocation; cell count: measured here: nuclei count (cytotoxicity indicator), at 2.08 µM; inhibition: at 2 µM, stronger effect = higher value, 0% TNFa-plus-vehicle, 100% no-TNFa wells
[2] = reduction of polyQ htt aggregates in cells – imaging, exon1htt(103Q)mCFP cells, high-content imaging, primary screen (AID 483;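 active means visual image review flags a hit and inhibition of aggregation exceeds 20%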;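 further: compound exposure lasted 3 days before fixation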;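 on nuclei count: percent of the per-plate median nuclei count of sample wells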); conditions: exon1htt(103Q)mCFP cell line, aggregate imaging, at 2 µM; inhibition of aggregation: stronger effect = higher value; nuclei count: measured here: cell count, toxicity
[3] = endothelial E-selectin expression blockers – imaging, HUVEC, immunofluorescence, MLSMR starter and 10KST1 sets, primary screen (AID 487;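 active means visually confirmed hit in the image check and inhibition above 20%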;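 on inhibition: signal is fraction of cell area covered by stained E-selectin grains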;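 on nuclei count: 100% = median nuclei count of all wells on the same plate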); conditions: HUVEC TNFalpha-induced E-selectin immunofluorescence imaging, at 2 µM; inhibition: stronger effect = higher value; nuclei count: measured here: cell number, toxicity
[4] = biological target: Voltage-gated potassium channel subunit beta-2 (Rattus norvegicus) (UniProt P62483); experiment: inhibitors of rat Kvbeta2 reductase activity – biochemical, NADPH fluorescence, primary screen (AID 622); conditions: recombinant KvBeta, 4-cyanobenzaldehyde reduction, at 10 µM, stronger effect = higher value;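 further: slope of raw intensity against log time taken from 70 to 1610 s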
[5] = biological target: Voltage-gated potassium channel subunit beta-2 (Rattus norvegicus) (UniProt P62483); experiment: enhancers of rat Kvbeta2 NADPH turnover – biochemical, NADPH fluorescence, primary screen (AID 623;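 active means NADPH fluorescence slope more negative than the mean of all samples by about 3 SD, 99.7% confidence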;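 further: fluorescence intensity change per second fitted from 20 to 320 s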); conditions: Recombinant KvBeta, NADPH fluorescence decrease slope, 10 min; at 10 µM; stronger effect = lower value
[6] = biological target: Alpha-2C adrenergic receptor (Homo sapiens) (UniProt P18825); experiment: compounds altering alpha2C-coupled GIRK flux – cell-based, HEK293 alpha2C/GIRK1/2, thallium flux, primary screen (AID 624;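 active means fluorescence slope after compound addition differing from the mean of all screened samples at 99.7% confidence, in either direction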;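 further: slope of fluorescence ratio to pre-addition baseline per second over 15 to 24 s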); conditions: thallium flux BTC fluorescence, at 10 µM, actives lie on both sides
[7] = blockers of RIG-like receptor reporter activation – cell-based, Sendai virus stimulus, luciferase, 10K MLSCN set, TLR/RLR signaling modifier project, primary screen (AID 602276;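 active means inhibition at or above 50% at 10 µM; inactive means inhibition below 50%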;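 further: firefly luciferase from ISG56 promoter only with Renilla not read in this screen; 0% = Sendai virus plus DMSO and 100% = medium plus DMSO without virus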); conditions: HEK293 RL24 IRF3 luciferase reporter, at 10 µM, stronger effect = higher value
[8] = TLR3 IRF3 reporter activation blockers – cell-based, poly I:C stimulus, luciferase, 10K MLSCN set, primary screen (AID 602277;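 active means inhibition of the reporter signal at or above 50%; inactive means inhibition below 50%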); conditions: HEK293-TLR3 RL24 IRF3 luciferase reporter, at 10 µM, stronger effect = higher value

Voltage-gated potassium channel subunit beta-2 (Rattus norvegicus), sequence (P62483 whole entry, looked up): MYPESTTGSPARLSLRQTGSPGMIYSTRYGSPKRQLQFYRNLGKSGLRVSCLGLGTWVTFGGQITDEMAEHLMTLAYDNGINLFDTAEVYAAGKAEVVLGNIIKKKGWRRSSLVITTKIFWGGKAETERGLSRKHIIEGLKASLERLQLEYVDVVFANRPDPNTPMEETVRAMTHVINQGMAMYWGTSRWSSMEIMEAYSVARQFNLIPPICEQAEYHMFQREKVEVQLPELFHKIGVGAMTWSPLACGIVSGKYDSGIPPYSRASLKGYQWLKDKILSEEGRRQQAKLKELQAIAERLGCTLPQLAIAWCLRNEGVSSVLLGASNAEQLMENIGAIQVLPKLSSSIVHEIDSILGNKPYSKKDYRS
Alpha-2C adrenergic receptor (Homo sapiens), sequence (P18825 whole entry, looked up): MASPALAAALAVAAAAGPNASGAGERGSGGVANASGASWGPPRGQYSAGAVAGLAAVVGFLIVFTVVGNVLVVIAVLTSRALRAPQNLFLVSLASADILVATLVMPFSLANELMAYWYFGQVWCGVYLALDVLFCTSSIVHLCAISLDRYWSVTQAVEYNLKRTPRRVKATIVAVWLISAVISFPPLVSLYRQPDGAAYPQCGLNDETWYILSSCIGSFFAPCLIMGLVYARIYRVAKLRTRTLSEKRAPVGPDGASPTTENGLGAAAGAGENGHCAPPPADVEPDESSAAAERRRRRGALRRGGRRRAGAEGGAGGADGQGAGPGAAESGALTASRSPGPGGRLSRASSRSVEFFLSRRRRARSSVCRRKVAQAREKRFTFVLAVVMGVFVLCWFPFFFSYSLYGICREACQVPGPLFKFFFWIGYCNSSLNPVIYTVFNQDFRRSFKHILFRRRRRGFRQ

| SMILES | cell count [1] | inhibition [1] | inhibition of aggregation [2] | nuclei count [2] | inhibition [3] | nuclei count [3] | fluorescence slope [4] | NADPH fluorescence slope [5] | slope [6] | inhibition [7] | inhibition [8] |
| --- | --- | --- | --- | --- | --- | --- | --- | --- | --- | --- | --- |
| O=C(NCc1ccc2c(c1)OCO2)C1CCCN(S(=O)(=O)c2cccnc2)C1 (centres undefined) | 584 | 7.6% (inactive) | -1.4% (inactive) | 96.3% | -65.3% (inactive) | 119% | -0.575 (inactive) | -2.7e-05 (inactive) | 0.00636 (inactive) | 8.73% (inactive) | 23.4% (inactive) |
| O=C(Nc1nccs1)c1ccc(COc2ccccc2Br)o1 | 694 | -14.6% (inactive) | -27.8% (inactive) | 111% | -85.8% (inactive) | 118% | -0.487 (inactive) | -5.4e-05 (inactive) | 0.00542 (inactive) | 21.2% (inactive) | -63.2% (inactive) |
| CCN(CCNC(=O)CS(=O)(=O)Cc1nc(-c2cccc(OC)c2)oc1C)c1ccccc1 | 644 | -27.6% (inactive) | -16.4% (inactive) | 121% | -37.8% (inactive) | 107% | -0.53 (inactive) | -4e-05 (inactive) | 0.00529 (inactive) | 13.7% (inactive) | 20.1% (inactive) |
| CCOC(=O)c1cc2c(=O)n3ccccc3nc2n(CC(C)C)c1=NC(=O)c1ccco1 | 659 | -13.4% (inactive) | 6.2% (inactive) | 96.7% | -49.4% (inactive) | 112% | -0.532 (inactive) | -5.6e-06 (inactive) | 0.00344 (inactive) | 2.77% (inactive) | 20.4% (inactive) |
| COc1ccccc1OCC(=O)Nc1cccc(-c2nc3ccccc3o2)c1 | 468 | 0% (inactive) | 1% (inactive) | 61.8% | -65.1% (inactive) | 110% | -0.374 (inactive) | -1.4e-06 (inactive) | 0.00387 (inactive) | -0.911% (inactive) | -2.39% (inactive) |
| O=C(O)CC1NC(=O)N(c2ccccc2)C1=O (centres undefined) | 540 | -4.6% (inactive) | 5.1% (inactive) | 95.5% | -106% (inactive) | 114% | -0.599 (inactive) | 1.8e-06 (inactive) | 0.00411 (inactive) | 16.4% (inactive) | 21.9% (inactive) |
| COc1ccc(-c2ccc(=O)n(Cc3cc(=O)n4ccccc4n3)n2)cc1 | 789 | -6.4% (inactive) | -19.1% (inactive) | 99.5% | -101% (inactive) | 140% | -0.108 (inactive) | -3.8e-05 (inactive) | 0.00509 (inactive) | 7.67% (inactive) | 12.2% (inactive) |
| COC(=O)Cn1c(=O)c2c(nc(Br)n2CC(=O)OC)n(C)c1=O | 640 | 6.7% (inactive) | -0.4% (inactive) | 103% | 24.8% (inactive) | 101% | -0.406 (inactive) | -1.4e-05 (inactive) | 0.00483 (inactive) | 9.82% (inactive) | 7.4% (inactive) |
| C=CCn1c(SCC(=O)c2cc(C)n(C(C)COC)c2C)nc2sc(C)c(C)c2c1=O (centres undefined) | 357 | 3% (inactive) | -8.9% (inactive) | 99.9% | -1.2% (inactive) | 100% | -0.459 (inactive) | 1e-05 (inactive) | 0.00515 (inactive) | 7.26% (inactive) | 22.9% (inactive) |
| COc1ccc(-c2nc(C#N)c(N3CCOCC3)o2)cc1OC | 257 | -4.8% (inactive) | 30.6% (active) | 92.9% | -16.3% (inactive) | 98.5% | -0.341 (inactive) | -1.9e-05 (inactive) | 0.00341 (inactive) | 9.75% (inactive) | -1.53% (inactive) |
| CCN(CC)C(=O)C1CCCc2c1[nH]c1ccc(Cl)cc21 (centres undefined) | 674 | -18.9% (inactive) | -0.9% (inactive) | 109% | -47.8% (inactive) | 104% | -0.539 (inactive) | -3.5e-05 (inactive) | 0.00741 (inactive) | -47.5% (inactive) | -12.1% (inactive) |
| Cc1ccc2cc(CN(CCN3CCCC3)C(=O)Nc3ccc(F)cc3)c(=O)[nH]c2c1C | 540 | -29.6% (inactive) | -45.2% (inactive) | 109% | -47.4% (inactive) | 111% | -0.587 (inactive) | 2.1e-05 (inactive) | 0.00603 (inactive) | 3.48% (inactive) | 16.1% (inactive) |
| CCC(C)NC(=O)c1cc(CC(C)C)on1 (centres undefined) | 880 | 3.5% (inactive) | 21.8% (inactive) | 80.5% | -78.2% (inactive) | 127% | -0.61 (inactive) | -1.9e-05 (inactive) | 0.00602 (inactive) | -59.4% (inactive) | -111% (inactive) |
| Cc1ccc(C(c2nnnn2CCC(C)C)N2CCN(C)CC2)cc1 (centres undefined) | 417 | 1% (inactive) | 8.9% (inactive) | 73.1% | -73.9% (inactive) | 108% | -0.598 (inactive) | -4.8e-05 (inactive) | 0.00252 (inactive) | 13.9% (inactive) | -3.3% (inactive) |
